Compound activity as filed in PubChem.
Only a selection was taken, and hits are over-represented in it overall.
Sm TGR inh: qHTS Assay for the Inhibitors of Schistosoma Mansoni Peroxiredoxins; Potency, µM (doses to about 114 µM), for inactives: at the highest dose activity change, negative = inhibition, hits mostly inhibitors; purified TGR, DTNB reduction, TNB absorbance 405 nm; AID 485364, 2010; 360,000 compounds, 3% hits; note: potency is the fitted concentration of half-maximal effect; % is set by controls: 0 for no effect and ±100 for the full control effect; nearly all actives have a fitted effect of over 60% in size
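Kinetic colorimetric format: TGR-catalysed, NADPH-driven DTNB reduction monitored via TNB absorbance. Enzyme dispensed at 20 nM; compound exposure 15 min at room temperature before reaction start.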
LmPK inhibitor: qHTS Assay for Inhibitors of Leishmania Mexicana Pyruvate Kinase (LmPK); Q27686; purified LmPK, Kinase-Glo ATP luminescence, 1 h; Potency, µM (highest dose often 57.5 µM), for the others: at the top dose activity change, negative = inhibition, hits mostly inhibitors; 290,000 compounds, 0.37% hits; AID 1721, 2009; note: potency is the fitted concentration of half-maximal effect; % is set by controls: 0 for no effect and ±100 for the full control effect
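Purified LmPK (0.1 nM) converted ADP (0.1 mM) to ATP with PEP (0.5 mM) in imidazole buffer pH 7.2 with KCl and MgCl2, 1 h at room temperature. ATP was read by Kinase-Glo luminescence; data normalized to uninhibited and no-enzyme controls.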
FBPA Giardia inh: qHTS Assay for Inhibitors of Fructose-1,6-bisphosphate Aldolase from Giardia Lamblia | AID 2451, 2010 | A8B2U2 | purified Giardia FBPA | Potency, µM (titrated, usually from 59.6 µM), inactives show at the top dose activity, negative = inhibition, usual class: inhibitors | 290,000 compounds, 0.71% hits; note: potency is the fitted concentration of half-maximal effect; % is set by controls: 0 for no effect and ±100 for the full control effect; nearly all actives have a fitted effect of over 55% in size
Target sequence (A8B2U2 whole entry, looked up): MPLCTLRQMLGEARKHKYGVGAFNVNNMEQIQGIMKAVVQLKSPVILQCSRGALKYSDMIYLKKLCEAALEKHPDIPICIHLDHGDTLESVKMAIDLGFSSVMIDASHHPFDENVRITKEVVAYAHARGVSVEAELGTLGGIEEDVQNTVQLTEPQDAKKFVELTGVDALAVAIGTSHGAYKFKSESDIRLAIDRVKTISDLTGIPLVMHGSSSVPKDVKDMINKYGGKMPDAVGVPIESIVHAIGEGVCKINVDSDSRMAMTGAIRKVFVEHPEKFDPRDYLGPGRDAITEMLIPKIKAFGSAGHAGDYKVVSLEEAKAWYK
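40 nM FBPA preincubated 10 min at RT with compound (up to 57.5 uM final), then substrate plus GAPDH/TPI/NAD/arsenate coupling and diaphorase/resazurin added. Fluorescence read after 20 min at RT, 525/598 nm.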
Tb PYK inh: qHTS of Trypanosoma Brucei Inhibitors | 410,000 compounds, 0.12% hits | pyruvate kinase (Trypanosoma brucei), Q57TT1 | Potency, µM (series often up to 76.8 µM), for the others: at the top dose activity, negative = inhibition, most hits filed as inhibitors | TbPYK enzyme, Kinase-Glo Plus ATP luminescence, 45 min; note: potency is the fitted concentration of half-maximal effect; % is set by controls: 0 for no effect and ±100 for the full control effect; nearly all actives have a fitted effect of over 50% in size
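Assay buffer: 50 mM TEA pH 7.2, 100 mM KCl, 10 mM MgCl2, 0.05% BSA, 0.01% Tween-20. Pyruvate kinase from T. brucei plus substrate met compound, then ADP (130 uM final). Luminescence was read post 45 min RT.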
Shiga toxin inh: A qHTS for Small Molecule Inhibitors of Shiga Toxin | Vero cells, Shiga toxin protein synthesis inhibition reporter | inhibition, % at 38.7 µM | 290,000 compounds, 9.2% hits; in the data active = inhibition mostly above about 28%, no sharp cut-off; inactive = mostly below about 43%; note: 0% is about no effect
CHX counter: Cycloheximide Counterscreen for Small Molecule Inhibitors of Shiga Toxin; 300,000 compounds, 12% hits; max response, %; cell reporter, cycloheximide protein synthesis inhibition counterscreen; AID 2314, 2010; in the data active = max response mostly above about 13%, no sharp cut-off; inactive = mostly below about 14%; note: read at 38.3 µM for the half of the compounds with a filed dose; 0% is about no effect
* marks the source's active call; other numbers are inactive results; [ ] = another dose, or the depositor's remark. Unless noted, calls come from the whole dose curve; as a rule, active = well fitted curve in the direction sought with a large enough effect; inconclusive = small, poorly fitted or top-dose-only effect, or another doubt; inactive = no such curve, though single readings can be large; an effect the other way counts as inactive or inconclusive.

Cc1cccc(-n2cc(-c3ccc([N+](=O)[O-])cc3)[nH]c2=S)c1 was read as Sm TGR inh -3%, LmPK inhibitor -7%, FBPA Giardia inh 12%, Tb PYK inh -19%, Shiga toxin inh 105* and CHX counter 24*.
For COc1cc2c(cc1O)CCC1C2CC[C@@]2(C)C1CC[C@@H]2O (stereo not given in full) the results were FBPA Giardia inh 4%.
CCCCCS(=O)(=O)c1oc(-c2cccs2)nc1S(=O)(=O)c1ccc(C)cc1 was read as Sm TGR inh 2.8µM* and Tb PYK inh -8%.
`O=C(Nc1ccc(Oc2cccnc2)cc1)c1ccccc1Cl` gave Sm TGR inh -6%, LmPK inhibitor -1%, FBPA Giardia inh -19%, Tb PYK inh 5%, Shiga toxin inh 2 and CHX counter 27*.
`COc1ccc2c(c1)c1c(c(=O)n(Cc3ccccc3)c(=O)n1Cc1ccc(C)cc1)n2C` gave Sm TGR inh -4% and Tb PYK inh -1%.
Nc1c(C(=O)Nc2ccc(F)cc2)nnn1-c1cccc(C(F)(F)F)c1 was read as Sm TGR inh -1%, LmPK inhibitor -5%, FBPA Giardia inh 0%, Tb PYK inh 3%, Shiga toxin inh 21 and CHX counter 15*.
For O=C(NCc1cccc(C(F)(F)F)c1)C1CCCN(c2cnccn2)C1 (stereo not given) the results were Sm TGR inh 1%, LmPK inhibitor 1%, FBPA Giardia inh 0%, Tb PYK inh 6%, Shiga toxin inh -8 and CHX counter -3.
For COCC(=O)Nc1nnc(COc2ccc(Cl)cc2)s1 the results were Sm TGR inh -18%, LmPK inhibitor 4%, FBPA Giardia inh -1%, Tb PYK inh -6%, Shiga toxin inh 73* and CHX counter 20*.
Screening Cc1ccc(NC(=S)NNC(=O)c2nn(C)cc2Cl)cc1 returned Sm TGR inh 2%, LmPK inhibitor 6%, FBPA Giardia inh 6%, Tb PYK inh -22%, Shiga toxin inh 15 and CHX counter 19*.
`CC(=O)c1ccc(N2CCc3ccccc3C2)c([N+](=O)[O-])c1` gave Sm TGR inh 1%, LmPK inhibitor -1%, FBPA Giardia inh -1%, Tb PYK inh 5%, Shiga toxin inh 76* and CHX counter 30*.
`COc1c(OC(C)=O)ccc(/C=C/c2ccc3cccc(OC)c3n2)c1[N+](=O)[O-]` gave Sm TGR inh -9%, LmPK inhibitor -1%, FBPA Giardia inh -11%, Tb PYK inh 4%, Shiga toxin inh 41* and CHX counter 22*.
Screening O=[N+]([O-])c1ccc(Sc2nc3ccccc3o2)c([N+](=O)[O-])c1 returned Sm TGR inh 4µM*, LmPK inhibitor 5%, FBPA Giardia inh -18%, Tb PYK inh -2%, Shiga toxin inh 55* and CHX counter 10.
Cc1cc(=O)[nH]c(NN=C2CCC(C(C)(C)C)CC2)n1 (stereo not given) was read as Sm TGR inh 3%, LmPK inhibitor 1%, FBPA Giardia inh inconclusive, Tb PYK inh -6%, Shiga toxin inh 25 and CHX counter 17.
For Cc1ccc(NC(=O)c2c3c(nc4ccccc24)CCC3)cc1 the results were Sm TGR inh 7%, LmPK inhibitor -2%, FBPA Giardia inh 0%, Tb PYK inh -1%, Shiga toxin inh -7 and CHX counter -5.
For COC(Cn1c(-c2cccc(S(=O)(=O)N(C)C)c2)n[nH]c1=S)OC the results were Sm TGR inh 14%, LmPK inhibitor 5%, FBPA Giardia inh -15%, Tb PYK inh -16%, Shiga toxin inh -6 and CHX counter -5.
O=C(CSc1nccn1C1CCCC1)Nc1cccc(F)c1 was read as Sm TGR inh 20% and Tb PYK inh 5%.
Screening Cc1nn(C)cc1C(C)NC(=O)c1cc(COc2c(F)cccc2F)on1 (stereo not given) returned Sm TGR inh 2%, LmPK inhibitor -2%, FBPA Giardia inh 15%, Tb PYK inh 6%, Shiga toxin inh -7 and CHX counter 7.
Screening Cc1ccc(SCC(Cc2ccccc2)N2CCN(C)CCC2=O)cc1 (stereo not given) returned FBPA Giardia inh 5%, Shiga toxin inh 2 and CHX counter -2.
For CCN(CC)S(=O)(=O)c1cccc(C(=O)Nc2cccc(C)c2)c1 the results were Sm TGR inh -22%, LmPK inhibitor 6%, FBPA Giardia inh 1%, Tb PYK inh -1%, Shiga toxin inh 25 and CHX counter 27*.
For CCCCNC(=O)C1CCN(c2nc3ccc(C)cc3[nH]2)CC1 the results were Sm TGR inh 8% and Tb PYK inh -8%[15.4 µM].
`Cc1noc(Cn2c(=O)c3ccccc3n(CC(=O)Nc3cccc(Cl)c3C)c2=O)n1` gave Sm TGR inh -5% and Tb PYK inh -6%.
For O=C(Nc1ccc2nc(-c3ccccc3)oc2c1)c1ccco1 the results were Sm TGR inh 1%, LmPK inhibitor 1%, FBPA Giardia inh -3%, Tb PYK inh 5%, Shiga toxin inh 47* and CHX counter 29*.
`O=C(NCc1cccc(F)c1)c1ccc(CS(=O)c2ccccc2Cl)o1` (stereo not given) gave Sm TGR inh inconclusive and Tb PYK inh -12%.
CCCn1c2ccccc2c2cnn(CC(=O)NCCc3ccc(OCC)c(OCC)c3)c(=O)c21 was read as Sm TGR inh 1% and Tb PYK inh 0%.
For C(/CCc1ccccc1)=N\Nc1nc2ccccc2[nH]1 the results were Sm TGR inh -9%, LmPK inhibitor -29%, FBPA Giardia inh -3%, Tb PYK inh -2%, Shiga toxin inh 47* and CHX counter 27*.
`Fc1ccc(Cn2nnc(-c3ccc(Cl)cc3)n2)cc1` gave Sm TGR inh 3%, LmPK inhibitor -4%, FBPA Giardia inh 7%, Tb PYK inh -11%, Shiga toxin inh 56* and CHX counter 34*.
`CCCc1cc(=O)oc2cc(OCc3ccc(C(=O)O)o3)ccc12` gave Sm TGR inh 0%, LmPK inhibitor -6%, FBPA Giardia inh 4%, Tb PYK inh -5%, Shiga toxin inh 0 and CHX counter 6.
`CC(=O)COc1ccc(-c2csnn2)cc1` gave Sm TGR inh -3%, LmPK inhibitor -11%, FBPA Giardia inh 3%, Tb PYK inh 1%, Shiga toxin inh 42* and CHX counter 12.
COc1ccc(-c2cc(C(F)(F)F)n3nc(C(=O)NCCCn4ccnc4)cc3n2)cc1 was read as Sm TGR inh -34%, LmPK inhibitor -6%, FBPA Giardia inh 6%, Tb PYK inh 2%, Shiga toxin inh 14 and CHX counter 23*.
